From the supplement of paper PMC10849652
Of roughly 7,900 targets only a part is listed; those with a hit were picked by preference. About 0.6% of all pairs of compound and target were hits.

Columns and labels:
Test in all cases: log2 fold change, soluble protein after heating vs DMSO (PISA); higher = thermal stabilisation; K562 cells, 10 uM, 30 min; active = over 0.2 and 3.5 SD of the protein, either way, in both replicates (recomputed)
[1] = compound: COC1=CC=C(C=C1)CN2C=CC3=C2C=C(C=C3)C(=O)NO
Summary of the method: (§1)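 K562 cells at 2×10^6 cells/mL were treated for 30 min with 10 μM compound, and aliquots were heated for 3 min over 48°C-58°C before pooling. Extraction used PBS with 0.5% NP-40 at 4°C, and soluble protein was the supernatant after 21,000xg for 90 min, measured by TMTpro 16plex LC-MS/MS with channel sums equalised. Thermal stability values, relative to control samples and from duplicates, are log2 fold changes.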

filanesib = compound: CON(C)C(=O)N1N=C(c2cc(F)ccc2F)S[C@@]1(CCCN)c1ccccc1 [filanesib]
Summary of the method: as §1

zotarolimus = compound: CO[C@H]1C[C@@H]2CC[C@@H](C)[C@@](O)(O2)C(=O)C(=O)N2CCCC[C@H]2C(=O)O[C@H]([C@H](C)C[C@@H]2CC[C@H](n3cnnn3)[C@H](OC)C2)CC(=O)[C@H](C)/C=C(\C)[C@@H](O)[C@@H](OC)C(=O)[C@H](C)C[C@H](C)/C=C/C=C/C=C/1C [zotarolimus]
Summary of the method: as §1

idasanutlin = compound: COc1cc(C(=O)O)ccc1NC(=O)[C@@H]1N[C@@H](CC(C)(C)C)[C@](C#N)(c2ccc(Cl)cc2F)[C@H]1c1cccc(Cl)c1F [idasanutlin]
Summary of the method: as §1

alisertib = compound: COc1cc(Nc2ncc3c(n2)-c2ccc(Cl)cc2C(c2c(F)cccc2OC)=NC3)ccc1C(=O)O [alisertib]
Summary of the method: as §1

[2] = compound: COc1cc2nc(-c3cc(F)ccc3O)nc(N[C@@H]3CNC[C@H]3C(C)(C)O)c2cc1OC
Summary of the method: as §1

gefitinib = compound: COc1cc2ncnc(Nc3ccc(F)c(Cl)c3)c2cc1OCCCN1CCOCC1 [gefitinib]
Summary of the method: as §1

[3] = compound: COc1cccc2cc(-c3nc([C@H]4CC[C@H](C(=O)O)CC4)n4ncnc(N)c34)[nH]c12
Summary of the method: as §1

lapatinib = compound: CS(=O)(=O)CCNCc1ccc(-c2ccc3ncnc(Nc4ccc(OCc5cccc(F)c5)c(Cl)c4)c3c2)o1 [lapatinib]
Summary of the method: as §1

pictilisib = compound: CS(=O)(=O)N1CCN(Cc2cc3nc(-c4cccc5[nH]ncc45)nc(N4CCOCC4)c3s2)CC1 [pictilisib]
Summary of the method: as §1

[4] = compound: CS(=O)(=O)c1ccc(-c2cnc(N)c(C(=O)Nc3ccccc3)n2)cc1
Summary of the method: as §1

crizotinib = compound: C[C@@H](Oc1cc(-c2cnn(C3CCNCC3)c2)cnc1N)c1c(Cl)ccc(F)c1Cl [crizotinib]
Summary of the method: as §1

[5] = compound: C[C@@H]1COCCN1C2=NC(=NC(=C2)C3(CC3)S(=O)(=O)C)C4=C5C=CNC5=CC=C4
Summary of the method: as §1

[6] = compound: C[C@H](C1=CC=C(C=C1)C(=O)NC2=C3C=CNC3=NC=C2)N
Summary of the method: as §1

duvelisib = compound: C[C@H](Nc1ncnc2nc[nH]c12)c1cc2cccc(Cl)c2c(=O)n1-c1ccccc1 [duvelisib]
Summary of the method: as §1

gandotinib = compound: Cc1cc(Nc2cc(CN3CCOCC3)c3nc(C)c(Cc4ccc(Cl)cc4F)n3n2)n[nH]1 [gandotinib]
Summary of the method: as §1

tozasertib = compound: Cc1cc(Nc2cc(N3CCN(C)CC3)nc(Sc3ccc(NC(=O)C4CC4)cc3)n2)n[nH]1 [tozasertib]
Summary of the method: as §1

[7] = compound: Cc1cc(SCc2sc(-c3ccc(C(F)(F)F)cc3)nc2C)ccc1OCC(=O)O
Summary of the method: as §1

doramapimod = compound: Cc1ccc(-n2nc(C(C)(C)C)cc2NC(=O)Nc2ccc(OCCN3CCOCC3)c3ccccc23)cc1 [doramapimod]
Summary of the method: as §1

ispinesib = compound: Cc1ccc(C(=O)N(CCCN)[C@@H](c2nc3cc(Cl)ccc3c(=O)n2Cc2ccccc2)C(C)C)cc1 [ispinesib]
Summary of the method: as §1

Measured: log2 fold change

PTGES3 (UniProt Q15185)
Sequence of UniProt Q15185 (Q15185 whole entry, looked up): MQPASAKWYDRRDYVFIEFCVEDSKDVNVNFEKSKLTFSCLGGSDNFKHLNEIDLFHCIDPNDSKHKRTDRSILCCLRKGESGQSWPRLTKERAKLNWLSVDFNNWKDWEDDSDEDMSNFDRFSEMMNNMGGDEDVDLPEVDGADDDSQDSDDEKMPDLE
inactive: [1] 0.23 | filanesib -0.091 | zotarolimus 0.055 | idasanutlin 0.004 | alisertib 0.016 | [2] -0.044 | gefitinib 0.044 | [3] -0.038 | lapatinib 0.007 | pictilisib 0.027 | [4] 0.047 | crizotinib 0.066 | [5] 0.068 | [6] -0.101 | duvelisib 0.03 | gandotinib -0.049 | tozasertib 0.063 | [7] 0.086 | doramapimod -0.118 | ispinesib 0.015

PRPF38B (UniProt Q5VTL8)
Sequence of UniProt Q5VTL8 (Q5VTL8 whole entry, looked up): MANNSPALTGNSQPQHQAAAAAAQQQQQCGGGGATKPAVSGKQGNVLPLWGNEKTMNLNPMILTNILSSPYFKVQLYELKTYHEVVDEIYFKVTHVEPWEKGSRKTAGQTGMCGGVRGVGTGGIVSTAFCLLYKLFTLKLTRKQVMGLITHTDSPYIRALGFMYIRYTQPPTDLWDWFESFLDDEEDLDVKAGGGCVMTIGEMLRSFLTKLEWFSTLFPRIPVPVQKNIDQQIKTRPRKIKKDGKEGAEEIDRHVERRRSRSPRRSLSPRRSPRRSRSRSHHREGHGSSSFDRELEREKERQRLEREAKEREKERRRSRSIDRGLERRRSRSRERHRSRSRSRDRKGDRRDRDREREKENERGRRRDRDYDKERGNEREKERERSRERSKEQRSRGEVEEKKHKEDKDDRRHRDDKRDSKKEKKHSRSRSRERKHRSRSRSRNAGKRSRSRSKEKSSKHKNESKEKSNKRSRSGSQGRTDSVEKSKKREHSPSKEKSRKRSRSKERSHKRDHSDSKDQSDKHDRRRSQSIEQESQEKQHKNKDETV
inactive: [1] -0.004 | filanesib 0.163 | zotarolimus 0.016 | idasanutlin 0.039 | alisertib -0.09 | [2] 0.083 | gefitinib 0.002 | [3] 0.043 | lapatinib 0.027 | pictilisib 0.065 | [4] -0.051 | crizotinib -0.026 | [5] 0.058 | duvelisib 0.023 | gandotinib 0.001 | tozasertib -0.022 | [7] -0.002 | doramapimod 0.005 | ispinesib 0.193
active: [6] -0.269

PTP4A1 (UniProt Q93096)
inactive: [1] 0.009 | filanesib -0.088 | zotarolimus 0.05 | idasanutlin 0.089 | alisertib -0.129 | gefitinib 0.033 | [3] 0.04 | lapatinib 0.024 | pictilisib 0.068 | [4] 0.04 | crizotinib 0.036 | [5] -0.006 | [6] -0.094 | duvelisib -0.013 | gandotinib -0.116 | tozasertib 0.018 | [7] -0.039 | doramapimod -0.037 | ispinesib 0.039
active: [2] -0.267

PPP4R3B (UniProt Q5MIZ7)
inactive: [1] -0.01 | filanesib -0.004 | zotarolimus 0.014 | idasanutlin -0.039 | alisertib 0.048 | [2] 0 | gefitinib -0.034 | [3] -0.034 | lapatinib 0.047 | pictilisib 0.076 | [4] -0.003 | crizotinib 0.124 | [5] 0.064 | [6] -0.035 | duvelisib 0.048 | gandotinib -0.075 | tozasertib 0.149 | [7] 0.056 | doramapimod 0 | ispinesib 0.056

PSMC6 (UniProt P62333)
Sequence of UniProt P62333 (P62333 whole entry, looked up): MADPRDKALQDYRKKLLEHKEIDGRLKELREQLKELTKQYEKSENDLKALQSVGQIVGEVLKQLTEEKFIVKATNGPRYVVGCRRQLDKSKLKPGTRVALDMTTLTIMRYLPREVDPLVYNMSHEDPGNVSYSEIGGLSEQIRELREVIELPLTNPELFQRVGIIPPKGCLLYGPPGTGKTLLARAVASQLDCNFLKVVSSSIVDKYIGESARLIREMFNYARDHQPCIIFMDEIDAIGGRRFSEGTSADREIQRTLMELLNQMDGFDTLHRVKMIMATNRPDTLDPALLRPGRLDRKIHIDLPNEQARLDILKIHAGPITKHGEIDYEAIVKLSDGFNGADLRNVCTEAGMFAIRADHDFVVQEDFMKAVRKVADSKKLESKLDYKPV
inactive: [1] -0.059 | filanesib 0.083 | zotarolimus -0.003 | idasanutlin 0.005 | alisertib -0.093 | [2] -0.024 | gefitinib -0.038 | [3] -0.057 | lapatinib 0.049 | pictilisib -0.054 | [4] 0.032 | crizotinib 0.022 | [5] -0.047 | [6] 0.116 | duvelisib -0.033 | gandotinib 0.054 | tozasertib 0.031 | [7] -0.002 | doramapimod 0.021 | ispinesib 0.007

PIP4K2A (UniProt P48426)
active: [2] 0.379 | [4] 0.411
inactive: [1] 0.022 | filanesib 0.006 | zotarolimus -0.002 | idasanutlin -0.11 | alisertib -0.018 | gefitinib 0.017 | [3] 0.314 | lapatinib -0.054 | pictilisib 0.132 | crizotinib -0.032 | [5] 0.027 | [6] 0.013 | duvelisib -0.126 | gandotinib -0.084 | tozasertib -0.007 | [7] 0.042 | doramapimod 0.026 | ispinesib -0.052

POLR2B (UniProt P30876)
inactive: [1] 0.034 | filanesib 0.031 | zotarolimus -0.012 | idasanutlin -0.039 | alisertib -0.057 | [2] 0.214 | gefitinib 0.064 | [3] 0.007 | lapatinib -0.018 | pictilisib 0.076 | [4] 0.041 | crizotinib 0.032 | [5] 0.023 | [6] 0.18 | duvelisib 0.025 | tozasertib -0.014 | [7] 0.03 | doramapimod -0.014 | ispinesib -0.048
active: gandotinib 0.26

PKM (UniProt P14618)
Sequence of UniProt P14618 (P14618 whole entry, looked up): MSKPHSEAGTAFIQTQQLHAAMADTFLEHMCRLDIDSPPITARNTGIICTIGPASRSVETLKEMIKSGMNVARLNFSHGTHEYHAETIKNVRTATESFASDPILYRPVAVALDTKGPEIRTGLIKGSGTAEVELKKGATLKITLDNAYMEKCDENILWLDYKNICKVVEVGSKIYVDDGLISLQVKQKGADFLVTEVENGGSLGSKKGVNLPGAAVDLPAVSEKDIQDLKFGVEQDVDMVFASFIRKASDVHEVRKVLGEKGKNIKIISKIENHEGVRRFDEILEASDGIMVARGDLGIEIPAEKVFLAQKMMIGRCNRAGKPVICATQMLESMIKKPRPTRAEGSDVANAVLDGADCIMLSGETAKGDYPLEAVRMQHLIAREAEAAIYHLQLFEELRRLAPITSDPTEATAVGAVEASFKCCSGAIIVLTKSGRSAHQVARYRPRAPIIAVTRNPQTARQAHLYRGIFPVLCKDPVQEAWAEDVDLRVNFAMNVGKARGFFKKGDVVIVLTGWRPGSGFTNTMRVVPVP
inactive: [1] 0 | filanesib -0.048 | zotarolimus -0.004 | idasanutlin -0.04 | alisertib -0.073 | [2] 0.012 | gefitinib -0.002 | [3] 0.054 | lapatinib -0.033 | pictilisib 0.026 | [4] 0.003 | crizotinib 0.021 | [5] 0.013 | [6] -0.044 | duvelisib 0.007 | gandotinib -0.013 | tozasertib -0.026 | [7] -0.029 | doramapimod -0.019 | ispinesib 0.02

POLR2M (UniProt P0CAP2)
inactive: [1] -0.025 | filanesib -0.004 | zotarolimus -0.05 | idasanutlin -0.022 | alisertib -0.015 | [2] 0.094 | gefitinib -0.08 | [3] 0.054 | lapatinib -0.044 | [4] 0.028 | crizotinib 0.074 | [5] 0.097 | [6] 0.044 | duvelisib 0.164 | gandotinib 0.141 | tozasertib -0.052 | [7] 0.012 | doramapimod 0.013 | ispinesib -0.055
active: pictilisib -0.254

PDS5A (UniProt Q29RF7)
Sequence of UniProt Q29RF7 (Q29RF7 whole entry, looked up): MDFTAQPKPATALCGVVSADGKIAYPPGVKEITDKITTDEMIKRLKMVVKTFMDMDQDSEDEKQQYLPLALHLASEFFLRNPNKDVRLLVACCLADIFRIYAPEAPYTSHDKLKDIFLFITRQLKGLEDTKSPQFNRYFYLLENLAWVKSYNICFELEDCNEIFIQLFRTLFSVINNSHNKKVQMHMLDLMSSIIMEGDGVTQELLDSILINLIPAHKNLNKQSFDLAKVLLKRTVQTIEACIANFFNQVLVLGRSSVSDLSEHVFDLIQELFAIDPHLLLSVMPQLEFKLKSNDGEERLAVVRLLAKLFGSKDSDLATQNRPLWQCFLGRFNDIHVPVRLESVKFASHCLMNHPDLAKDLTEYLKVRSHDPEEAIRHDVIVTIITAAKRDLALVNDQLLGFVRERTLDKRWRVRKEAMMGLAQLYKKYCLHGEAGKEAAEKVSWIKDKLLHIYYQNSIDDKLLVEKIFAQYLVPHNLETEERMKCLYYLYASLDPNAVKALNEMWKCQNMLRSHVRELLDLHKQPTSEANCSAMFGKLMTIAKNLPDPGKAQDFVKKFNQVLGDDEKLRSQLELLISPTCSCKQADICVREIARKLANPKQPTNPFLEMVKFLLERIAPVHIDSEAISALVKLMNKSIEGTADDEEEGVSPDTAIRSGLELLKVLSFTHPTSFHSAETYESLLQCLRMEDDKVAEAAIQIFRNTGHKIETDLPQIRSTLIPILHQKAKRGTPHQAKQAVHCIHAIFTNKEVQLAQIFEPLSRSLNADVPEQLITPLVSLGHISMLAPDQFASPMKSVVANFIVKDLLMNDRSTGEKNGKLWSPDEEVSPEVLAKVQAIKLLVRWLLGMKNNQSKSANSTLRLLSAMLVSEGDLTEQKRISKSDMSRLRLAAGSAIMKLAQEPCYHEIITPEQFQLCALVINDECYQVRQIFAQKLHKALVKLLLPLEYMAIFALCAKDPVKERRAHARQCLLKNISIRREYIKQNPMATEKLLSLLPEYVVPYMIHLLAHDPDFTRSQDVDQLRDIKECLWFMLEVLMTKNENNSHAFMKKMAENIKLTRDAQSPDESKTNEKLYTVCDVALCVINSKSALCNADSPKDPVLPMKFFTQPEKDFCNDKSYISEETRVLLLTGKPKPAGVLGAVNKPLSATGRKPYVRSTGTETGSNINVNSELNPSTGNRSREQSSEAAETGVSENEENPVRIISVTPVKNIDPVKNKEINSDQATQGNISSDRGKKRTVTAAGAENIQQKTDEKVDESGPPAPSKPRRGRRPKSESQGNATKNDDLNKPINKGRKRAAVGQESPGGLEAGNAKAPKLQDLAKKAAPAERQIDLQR
inactive: [1] 0.076 | filanesib -0.316 | zotarolimus -0.137 | idasanutlin -0.012 | alisertib 0.067 | [2] 0.043 | gefitinib -0.125 | [3] -0.19 | lapatinib -0.072 | pictilisib -0.014 | [4] 0.03 | crizotinib -0.383 | [5] 0.063 | [6] 0.043 | duvelisib 0.053 | gandotinib -0.099 | tozasertib 0.117 | [7] 0.182 | doramapimod -0.057 | ispinesib -0.127

PDPK1 (UniProt O15530)
Sequence of UniProt O15530 (O15530 whole entry, looked up): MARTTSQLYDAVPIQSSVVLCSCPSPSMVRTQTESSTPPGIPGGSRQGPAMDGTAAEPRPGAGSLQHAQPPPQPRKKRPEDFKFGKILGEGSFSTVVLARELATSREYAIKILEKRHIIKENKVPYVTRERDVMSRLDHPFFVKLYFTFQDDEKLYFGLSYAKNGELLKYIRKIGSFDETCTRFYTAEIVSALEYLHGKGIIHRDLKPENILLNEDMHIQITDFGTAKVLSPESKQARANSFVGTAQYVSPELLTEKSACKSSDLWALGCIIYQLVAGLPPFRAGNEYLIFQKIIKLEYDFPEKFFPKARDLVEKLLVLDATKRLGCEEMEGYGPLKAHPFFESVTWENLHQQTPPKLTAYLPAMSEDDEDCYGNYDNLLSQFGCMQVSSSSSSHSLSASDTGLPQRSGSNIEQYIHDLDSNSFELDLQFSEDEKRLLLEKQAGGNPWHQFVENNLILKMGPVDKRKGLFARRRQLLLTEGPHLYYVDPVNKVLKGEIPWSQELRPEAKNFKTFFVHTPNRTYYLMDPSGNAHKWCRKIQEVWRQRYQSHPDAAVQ
active: crizotinib -0.282
inactive: [1] -0.015 | filanesib -0.097 | zotarolimus 0.04 | idasanutlin -0.048 | alisertib -0.017 | [2] 0.011 | gefitinib -0.028 | [3] 0.01 | lapatinib -0.058 | pictilisib -0.179 | [4] -0.066 | [5] 0.081 | [6] 0.013 | duvelisib -0.206 | gandotinib -0.173 | tozasertib -0.085 | [7] 0.015 | doramapimod 0.003 | ispinesib -0.143

PIP4P1 isoform 2 (UniProt Q86T03)
Sequence of UniProt Q86T03 (Q86T03 whole entry, looked up): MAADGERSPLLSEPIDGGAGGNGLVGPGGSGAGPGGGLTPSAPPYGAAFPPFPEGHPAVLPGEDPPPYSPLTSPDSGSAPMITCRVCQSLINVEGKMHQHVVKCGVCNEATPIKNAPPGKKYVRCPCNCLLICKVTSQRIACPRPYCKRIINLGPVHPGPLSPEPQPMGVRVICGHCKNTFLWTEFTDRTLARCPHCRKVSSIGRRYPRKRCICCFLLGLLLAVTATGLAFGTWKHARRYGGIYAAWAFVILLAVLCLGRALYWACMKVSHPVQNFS
inactive: [1] 0.089 | zotarolimus 0.004 | idasanutlin 0.002 | alisertib 0.032 | [2] -0.072 | gefitinib -0.018 | [3] -0.058 | lapatinib 0.06 | pictilisib -0.061 | [4] 0.021 | [5] -0.123 | [6] 0.086 | duvelisib -0.085 | gandotinib 0.107 | tozasertib 0.021 | [7] -0.048 | doramapimod -0.025
active: filanesib -0.32 | crizotinib -0.395 | ispinesib -0.353

PMPCA (UniProt Q10713)
Sequence of UniProt Q10713 (Q10713 whole entry, looked up): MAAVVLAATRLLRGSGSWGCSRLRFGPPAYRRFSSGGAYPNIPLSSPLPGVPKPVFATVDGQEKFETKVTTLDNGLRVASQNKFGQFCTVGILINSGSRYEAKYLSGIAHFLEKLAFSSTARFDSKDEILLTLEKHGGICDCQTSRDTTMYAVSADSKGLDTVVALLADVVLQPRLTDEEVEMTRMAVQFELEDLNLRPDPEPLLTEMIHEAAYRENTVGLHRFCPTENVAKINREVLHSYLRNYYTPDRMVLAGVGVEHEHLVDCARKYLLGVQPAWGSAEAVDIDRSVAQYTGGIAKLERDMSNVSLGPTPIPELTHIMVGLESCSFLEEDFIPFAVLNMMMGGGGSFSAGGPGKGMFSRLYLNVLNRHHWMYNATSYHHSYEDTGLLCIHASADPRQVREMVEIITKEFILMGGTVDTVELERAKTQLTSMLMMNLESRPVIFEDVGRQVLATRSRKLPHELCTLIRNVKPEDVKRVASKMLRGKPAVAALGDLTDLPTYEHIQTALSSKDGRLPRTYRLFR
inactive: [1] -0.041 | filanesib 0.013 | zotarolimus 0.035 | idasanutlin -0.1 | alisertib -0.089 | [2] -0.02 | gefitinib 0.043 | [3] 0.009 | lapatinib -0.023 | pictilisib 0.018 | [4] 0.006 | crizotinib -0.014 | [5] 0.033 | [6] -0.07 | duvelisib 0.055 | gandotinib -0.076 | tozasertib -0.022 | [7] -0.011 | doramapimod 0.028 | ispinesib -0.043

POLA1 (UniProt P09884)
inactive: [1] 0.053 | filanesib -0.023 | zotarolimus 0.008 | idasanutlin 0.003 | alisertib -0.053 | [2] 0.016 | gefitinib 0.015 | [3] -0.008 | lapatinib -0.005 | pictilisib 0.033 | [4] 0.01 | crizotinib -0.041 | [5] 0.065 | [6] -0.048 | duvelisib 0.046 | gandotinib -0.069 | tozasertib 0.083 | [7] 0.09 | doramapimod -0.029 | ispinesib -0.036

PLBD1 (UniProt Q6P4A8)
Sequence of UniProt Q6P4A8 (Q6P4A8 whole entry, looked up): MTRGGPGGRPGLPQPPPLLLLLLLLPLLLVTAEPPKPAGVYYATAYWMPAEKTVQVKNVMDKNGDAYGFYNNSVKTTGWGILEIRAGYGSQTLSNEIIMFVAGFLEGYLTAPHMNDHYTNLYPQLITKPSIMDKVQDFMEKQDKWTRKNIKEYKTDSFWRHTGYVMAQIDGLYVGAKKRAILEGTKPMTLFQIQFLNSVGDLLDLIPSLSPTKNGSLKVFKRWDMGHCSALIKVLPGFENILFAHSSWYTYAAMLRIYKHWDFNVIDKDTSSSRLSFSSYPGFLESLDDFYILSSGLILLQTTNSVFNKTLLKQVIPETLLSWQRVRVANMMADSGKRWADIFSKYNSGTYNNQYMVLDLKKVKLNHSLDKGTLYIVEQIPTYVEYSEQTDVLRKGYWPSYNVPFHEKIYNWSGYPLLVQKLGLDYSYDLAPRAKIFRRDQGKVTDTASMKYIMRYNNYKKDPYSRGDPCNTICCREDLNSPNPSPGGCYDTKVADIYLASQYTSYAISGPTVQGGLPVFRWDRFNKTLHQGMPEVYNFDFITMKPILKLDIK
inactive: [1] -0.076 | filanesib -0.051 | zotarolimus -0.057 | idasanutlin 0.019 | alisertib 0.169 | [2] -0.016 | gefitinib 0.019 | [3] 0.048 | lapatinib 0.03 | pictilisib 0.039 | [4] -0.01 | crizotinib -0.082 | [5] 0.009 | [6] -0.032 | duvelisib 0.01 | gandotinib 0.011 | tozasertib -0.005 | [7] -0.032 | doramapimod -0.007 | ispinesib 0.016

PCK2 (UniProt Q16822)
active: [1] -0.339
inactive: filanesib -0.007 | zotarolimus 0.045 | idasanutlin -0.044 | alisertib -0.035 | [2] 0.024 | gefitinib -0.025 | [3] 0.027 | lapatinib -0.045 | pictilisib 0.011 | [4] 0.009 | crizotinib 0.17 | [5] 0.01 | [6] -0.098 | duvelisib 0.064 | gandotinib 0 | tozasertib 0 | [7] -0.012 | doramapimod 0 | ispinesib 0.076
